# Test results as given in PubChem BioAssay (EPA / NIEHS).
# Records with an inconclusive call do not appear. The source made the active and inactive calls. Rule for the calls: active = hit-call score of the fitted dose curve at least 0.9, where 1 is the maximum; inconclusive = response in the unintended direction; inactive = score below 0.9.
# Test: Tanguay_ZF_120hpf_NC_legacy: (Legacy) Oregon State University Tanguay Lab 120 Hour Post-fertilization zebrafish Assay for Notochord and Tail Malformation (AID 2283656)
# Experimental: Tanguay_ZF_120hpf_legacy is a whole embryo, multiplexed endpoint assay using zebrafish larvae exposed for 120 hours post fertilization on a 96-well plate.Tanguay_ZF_120hpf_NC_legacy is one of one assay component(s) measured or calculated from the Tanguay_ZF_120hpf_legacy assay. It is designed to make measurements of zebrafish development as detected with brightfield microscopy of developing zebrafish embryos.Data from the assay component Tanguay_ZF_120hpf_NC_legacy was analyzed into 1 assay endpoints. This assay endpoint, Tanguay_ZF_120hpf_NC_legacy, was analyzed in the positive analysis fitting direction relative to DMSO as the negative control and baseline of activity. Using a type of morphology reporter, gain-of-signal activity can be used to understand changes in developmentals as they relate to the whole embryo. To generalize the intended target to other relatable targets, this assay endpoint is annotated to the zebrafish development intended target family, where the subfamily is embryonic notochord morphogenesis.
# Zebrafish husbandry: Tropical 5D wild-type adult zebrafish were housed in at an approximate density of 1000 per 100 gallon tank at the Sinnhuber Aquatic Research Laboratory, Oregon State University, Corvallis, OR. Each tank was kept at standard laboratory conditions of 28C on a 14-h light/10-h dark photoperiod in fish water consisting of reverse osmosis water supplemented with a commercially available salt (Instant Ocean). Spawning funnels were placed into the tanks the night prior, and embryos were collected and staged. To increase bioavailability, the chorion was enzymatically removed using pronase (63.6mg/ml, >/= 3.5U/mg, Sigma-Aldrich: P5147) at 4 hours post fertilization (hpf) using a custom automated dechorionator.Chemical exposures: Six hpf dechorionated embryos were placed 1 embryo per well in a 96-well plate prefilled with 90 ul of EM using automated embryo placement systems (AEPS). Ten microliters of each row of dilution plate 2 was added to 2 exposure plates. The final DMSO concentration used was 0.64% (vol/vol). Thirty-two embryos were also exposed to 5uM trimethyltin chloride (positive control). Plates were sealed to prevent evaporation and foil covered to reduce light exposure and kept in a 28C incubator. Embryos were statically exposed until 120 hpf. At 24 hpf, embryos were assessed for photomotor response using a custom photomotor response analysis tool (PRAT) and for developmental toxicity endpoints (MO24: mortality at 24 hpf, DP: developmental progression, SM: spontaneous movement, and NC: notochord distortion). At 120 hpf, locomotor activity was measured using Viewpoint Zebralab and assessed for 18 endpoints. Zebrafish acquisition and analysis program (ZAAP), a custom program designed to inventory, acquire, and manage zebrafish data, was used to collect developmental endpoints as either present or absent (i.e., binary responses were recorded). If mortality occurred for an embryo (at either 24 or 120 hpf), the non-mortality endpoints were not measured.
Compound,outcome,AC50
CCCCCCCCCCCCc1cccc(S(=O)(=O)O)c1,inactive,–
N#Cc1cccnc1,inactive,–
CC(C)O.CC(C)O.OCCN(CCO)CCO.OCCN(CCO)CCO.[Ti],inactive,–
Oc1cc(Cl)c(Cl)cc1Cl,inactive,–
OCCN(CCO)CCO,inactive,–
Oc1c(Cl)cc(Cl)cc1Cl,inactive,–
Clc1cccc(Cl)c1Cl,inactive,–
CN(C)C(=S)S,–,1050 nM (active)
CC(C)(C)c1ccccc1O,inactive,–
O=C(N[C@H]1CN2CCC1CC2)c1ccc2c(c1)OCCO2,inactive,–
